Experimental data: PubChem BioAssay (NCATS)
Records with an inconclusive call do not appear. A call without a number means that no potency is given here. A number with no mark means an inactive call. Calls of active or inactive are those of the source. The call rests on the fitted dose curve; in most records, active means well fitted inhibition curve with a large enough effect; inconclusive means small, poorly fitted or top-dose-only effect; inactive means no such curve, though single readings can be large or run the other way.

How the values were obtained:
[1] = tested on: Zika virus NS2B-NS3 protease (unlinked complex); test: Primary screen GU Rhodamine qHTS for Zika virus inhibitors: Unlinked NS2B-NS3 protease assay (AID 1347159); further: nearly all actives have a fitted effect of over 60% in size
Procedure, shortened: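 Noncovalent NS2B hydrophilic domain/NS3 protease complex (25 nM final) in 10 mM Tris-HCl pH 8.0, 0.01% Tween 20, preincubated 15 min with compounds (up to 114 microM), then 1.5 microM Rhodamine110 substrate. Fluorescence change over 15 min fitted to 4-parameter Hill.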

[2] = tested on: Zika virus NS2B-NS3 protease (linked construct); test: Primary screen NINDS Rhodamine qHTS for Zika virus inhibitors (AID 1347160); further: nearly all actives have a fitted effect of over 55% in size
Procedure, shortened: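 Purified NS2B-NS3 protease with the NS2B hydrophilic domain joined by a flexible linker (25 nM) in 10 mM Tris-HCl pH 8.0, 0.01% Tween 20, preincubated 15 min at RT with compound; Rhodamine110 peptide substrate 1.5 µM; fluorescence change over 15 min; 4-parameter Hill fit.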

Row | Structure (SMILES) | Potency [1] | Potency [2] | activity change, negative = inhibition [1] | activity change, negative = inhibition [2]
1 | Oc1ccc(-c2cnc3ccc(NCc4ccco4)nn23)cc1 | inactive | inactive | – | –
2 | CC(C)OC(=O)N1CCC(Oc2ncnc3c2cnn3-c2ccc(S(C)(=O)=O)cc2F)CC1 | inactive | inactive | – | –
3 | COc1cccc(CN(C(=O)CC(C)(C)C)[C@H]2C[C@H](C(=O)N3CCNCC3)N(Cc3ccc4c(c3)OCO4)C2)c1 | inactive | inactive | – | –
4 | Cc1nc(C#Cc2ccnc(Cl)c2)c(C)n1-c1ccc(OC(F)(F)F)cc1 | inactive | inactive | – | –
5 | COc1ccc(-c2cnc3c(-c4cccc5ncccc45)cnn3c2)cc1 | inactive | inactive | – | –
6 | C[C@@H](NC(=O)C(=O)c1c[nH]c2ccc([N+](=O)[O-])cc12)c1ccccc1 | inactive | inactive | – | –
7 | Fc1ccc(N2CCCCC2)c(NC(=S)c2ccncc2)c1 | inactive | inactive | – | –
8 | Cc1onc(-c2ccccc2)c1C(=O)N1CCN(c2ccc([N+](=O)[O-])cc2Cl)CC1 | inactive | inactive | – | –
9 | CC[C@H]1CN(c2nc(N)c(C(N)=O)nc2Cl)CCN1C1CCN(Cc2ccc(Cl)cc2)CC1 | inactive | inactive | – | –
10 | Cn1cc(-c2ccc(S(=O)(=O)n3ccc(/C=C/C(=O)Nc4ccccc4N)c3)cc2)cn1 | inactive | inactive | – | –
11 | CCCOc1ccc(S(=O)(=O)N2CCN(CCO)CC2)cc1-c1nc2c(CCC)cn(CC)c2c(=O)[nH]1 | inactive | inactive | – | –
12 | C=C1C(=O)OC2/C=C(\CO)CC/C=C(\C=O)C(OC)C(OC(=O)C(C)CC)C12 (stereo not given) | inactive | inactive | – | –
13 | COc1ccc2[nH]c(=O)c3c(c2c1)OC(C)(C)C=C3 | inactive | inactive | – | –
14 | CC(=O)c1c(C)cc2cccc(O)c2c1O[C@@H]1O[C@H](CO)[C@@H](O)[C@H](O)[C@H]1O | inactive | inactive | – | –
15 | C=C1C(=O)OC2CC(C)=C(C(C)CCCOC(C)=O)C(OC(=O)CC(C)CC)C12 (stereo not given) | inactive | inactive | – | –
16 | CCOc1ccc(Cc2nc(-c3c(C)nc4ccccn34)cs2)cc1 | inactive | inactive | – | –
17 | Cn1ncnc1[C@H]1c2n[nH]c(=O)c3cc(F)cc(c23)N[C@@H]1c1ccc(F)cc1 | inactive | inactive | – | –
18 | O=C(OC1CN2CCC1CC2)N1CCc2ccccc2C1c1ccccc1 (stereo not given) | inactive | inactive | – | –
19 | C[C@@H]1O[C@@H](O[C@H]2[C@@H](OC(=O)[C@]34CCC(C)(C)CC3C3=CCC5[C@@]6(C)C[C@H](O)[C@H](O[C@@H]7O[C@H](CO)[C@@H](O)[C@H](O)[C@H]7O[C@@H]7OC[C@@H](O)[C@H](O)[C@H]7O)[C@@](C)(C(=O)O)C6CC[C@@]5(C)[C@]3(C)CC4)OC[C@H](O)[C@@H]2O)[C@H](O)[C@H](O)[C@H]1O[C@@H]1OC[C@@H](O)[C@H](O)[C@H]1O (stereo not given in full) | – | – | 46.4% [at 19.1 µM] | 21.4% [at 10.7 µM]
20 | CN1CC2CN(c3ccc4oc5ccccc5c(=O)c4c3)CC2C1 (stereo not given) | inactive | inactive | – | –
